C diff growth: C. difficile growth inhibitors, primary screen, HTS; Clostridium difficile clinical isolate growth, OD600, 24 h; hits give low values; growth activity, negative = inhibition, % at 16 µg/mL (by protocol); 86,000 tested, 0.25% active; AID 1259249, 2017;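 active = mean growth activity at or below -80% and every replicate also at or below -80%; inconclusive = mean at or below -80% but some replicate above -80%; inactive = mean growth activity above -80%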
T cruzi growth-1: T. cruzi intracellular proliferation inhibitors, primary screen, cell-based, beta-gal Tulahuen parasites, NIH3T3 host, luminescence | 77,000 tested, 5.9% active | inhibition, % at 8.34 µM | T. cruzi beta-gal in NIH3T3, GalScreen luminescence, 90 h;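 active = mean inhibition above about 93%, with at least 55% of replicates each passing it, limit read from the data, passing the limit was not always enough; inconclusive = only one of those two conditions holds; inactive = neither condition holds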
T cruzi growth-2: T. cruzi intracellular proliferation inhibitors, confirmation, cell-based, NIH3T3 host, beta-gal parasite, luminescence, cherry-pick; shares compounds with T cruzi growth-1; T. cruzi beta-gal in NIH3T3, GalScreen luminescence, 90 h; inhibition, % at 8.35 µM; 5,600 tested, 72% active; AID 651739, 2012;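 active = mean replicate inhibition above about 95% and at least 55% of replicates individually reaching it, limit read from the data; inconclusive = only one of the two criteria is met; inactive = neither criterion is met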
T cruzi growth-3: inhibitors of intracellular T. cruzi replication, confirmation, NIH3T3 host cells, beta-gal parasites, cherry-pick, set 2; shares compounds with T cruzi growth-1; T. cruzi beta-gal in NIH3T3, GalScreen luminescence, 90 h; inhibition, % at 2.09 µM; 5,600 tested, 21% active; AID 651740, 2012;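 active = mean inhibition above about 95%, with at least 55% of replicates also reaching it, limit read from the data; inconclusive = meets just one of the two conditions; inactive = meets neither condition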
3T3 cytotox: cytotoxicity in mouse NIH/3T3 fibroblasts, confirmation, cytotoxicity control for T. cruzi proliferation inhibitor project, cell-based, cherry-pick, single point; shares compounds with T cruzi growth-1; NIH/3T3 viability, CellTiter-Glo ATP luminescence, 90 h; cytotoxicity (signal decrease), % at 8.35 µM; 5,600 tested, 14% active; AID 651742, 2012;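 active = mean signal decrease across replicates above about 35% based on untreated-well scatter, with enough replicates individually passing, limit read from the data; inconclusive = no rule stated though some were filed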
3T3 cytotox 2: NIH/3T3 fibroblast cytotoxicity, confirmation, cytotoxicity control, cell-based, cherry-pick, single point, set 2. shares compounds with T cruzi growth-1. 5,600 tested, 56% active. inhibition, % at 24.9 µM. NIH/3T3 viability, CellTiter-Glo ATP luminescence, 90 h;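 active = mean loss of cell viability signal at or above a set limit, and enough replicates individually reaching it; inconclusive = meets only the mean limit or only the replicate share; inactive = meets neither condition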
Each line names hits and unclear results; the compound was inactive in the other large screens (follow-up assays come after a bar, where shown). This excerpt belongs to a sample that is enriched for hits.

C[C@@H]1CN([C@@H](C)CO)S(=O)(=O)c2ccc(C#CCN(C)C)cc2O[C@@H]1CN(C)Cc1ccc(F)cc1	none
C[C@@H]1CN([C@@H](C)CO)C(=O)c2cc(N(C)C)ccc2O[C@@H](C)CCCCO[C@H]1CN(C)Cc1ccc(C(F)(F)F)cc1	T cruzi growth-1 118.7 | T cruzi growth-2 110.3 | T cruzi growth-3 108.3 | 3T3 cytotox inactive | 3T3 cytotox 2 86.6
CN1c2ccc(Br)cc2[C@H]2[C@H](CCN2C(=O)Nc2ccc(F)cc2)[C@H]1CO	none
C[C@@H]1CN([C@@H](C)CO)C(=O)c2cc(C#Cc3ccccc3F)cnc2O[C@H]1CN(C)S(=O)(=O)c1ccccc1F	T cruzi growth-1 108 | T cruzi growth-2 115 | T cruzi growth-3 105 | 3T3 cytotox inactive | 3T3 cytotox 2 68
C[C@H](CO)N1C[C@H](C)[C@@H](CN(C)C(=O)C2CC2)Oc2cc(-c3ccc(C(=O)N(C)C)cc3)ccc2S1(=O)=O	none (no result: C diff growth)
C[C@@H]1CCCCO[C@@H](CN(C)C(=O)c2ccccc2)[C@H](C)CN([C@H](C)CO)C(=O)c2cc(NC(=O)c3ccncc3)ccc2O1	none
C[C@@H]1CN([C@@H](C)CO)C(=O)c2cc(C#Cc3ccccc3F)cnc2O[C@H]1CN(C)C(=O)Cc1ccccc1	T cruzi growth-1 119.8 | T cruzi growth-2 111.2 | T cruzi growth-3 105.7 | 3T3 cytotox inactive | 3T3 cytotox 2 inconclusive
O=C(Nc1cc(F)ccc1F)N1CCCCN2[C@H](C1)[C@@H](c1ccc(-c3cncnc3)cc1)[C@@H]2CO	T cruzi growth-1 105 | T cruzi growth-2 inactive | T cruzi growth-3 inactive | 3T3 cytotox inactive | 3T3 cytotox 2 inactive
C[C@@H]1CN([C@@H](C)CO)C(=O)c2cc(NC(=O)Nc3cccc4ccccc34)ccc2O[C@@H](C)CCCCO[C@@H]1CN(C)Cc1ccccc1	T cruzi growth-1 116 | T cruzi growth-2 110 | T cruzi growth-3 101 | 3T3 cytotox inactive | 3T3 cytotox 2 inconclusive
COc1ccc(NC(=O)Nc2ccc3c(c2)C(=O)N([C@@H](C)CO)C[C@H](C)[C@H](CN(C)Cc2ccc(C(=O)O)cc2)OCCCC[C@H](C)O3)cc1	none
CCCC#Cc1ccc2c(c1)O[C@H](CN(C)C(=O)C1CC1)[C@@H](C)CN([C@H](C)CO)S2(=O)=O	none
CO[C@@H]1CN(C)C(=O)c2ccc(NS(C)(=O)=O)cc2OC[C@@H](C)N(Cc2cncnc2)C[C@H]1C	none (no result: C diff growth)
CCCC#Cc1cnc2c(c1)C(=O)N([C@@H](C)CO)C[C@H](C)[C@H](CN(C)Cc1ccccc1F)O2	none (no result: C diff growth)
N#C[C@@H]1[C@@H](c2ccc(C#Cc3ccccc3F)cc2)[C@H](CO)N1C(=O)C1CC1	T cruzi growth-1 104.2 | T cruzi growth-2 103.4 | T cruzi growth-3 inactive | 3T3 cytotox inactive | 3T3 cytotox 2 inactive
O=C(Nc1cc(F)ccc1F)N1CCCCN2[C@H](CO)[C@H](c3ccc(-c4cccnc4)cc3)[C@H]2C1	T cruzi growth-1 104 | T cruzi growth-2 101 | T cruzi growth-3 inactive | 3T3 cytotox inactive | 3T3 cytotox 2 inconclusive
CN(C)C(=O)c1cccc(-c2ccc3c(c2)[C@H]2[C@H](CCN2C(=O)c2ccccc2)[C@@H](CO)N3C)c1	T cruzi growth-1 102 | T cruzi growth-2 100 | T cruzi growth-3 inactive | 3T3 cytotox inactive | 3T3 cytotox 2 inactive
Cc1ccc(-c2ccc3c(c2)O[C@@H](CN(C)Cc2ccc(F)cc2)[C@@H](C)CN([C@H](C)CO)S3(=O)=O)cc1	none
COc1cccc(C#Cc2ccc([C@@H]3[C@@H](CO)N(C(=O)C4CC4)[C@H]3C#N)cc2)c1	none
COc1ccc(S(=O)(=O)Nc2ccc3c(c2)C(=O)N([C@H](C)CO)C[C@H](C)[C@H](CN(C)S(=O)(=O)c2ccccc2)OCCCC[C@H](C)O3)cc1	none (no result: T cruzi growth-1)
COc1ccccc1CNC(=O)C[C@@H]1CC[C@H]2[C@@H](COC[C@H](O)CN2Cc2cccc(-c3ccncc3)c2)O1	none
C[C@@H]1CCCCO[C@@H](CN(C)S(=O)(=O)c2ccc(Cl)cc2)[C@@H](C)CN([C@H](C)CO)C(=O)c2cc(NC(=O)Nc3ccc4c(c3)OCO4)ccc2O1	none
C[C@@H]1CN([C@H](C)CO)S(=O)(=O)c2ccc(-c3ccc(F)cc3)cc2O[C@@H]1CN(C)C(=O)C1CCCCC1	T cruzi growth-1 108 | T cruzi growth-2 103 | T cruzi growth-3 inactive | 3T3 cytotox inactive | 3T3 cytotox 2 102
C[C@H]1CN([C@@H](C)CO)C(=O)c2cc(C#Cc3ccccc3F)cnc2O[C@H]1CN(C)S(=O)(=O)c1ccccc1	none (no result: T cruzi growth-1)
C[C@@H]1CCCCO[C@@H](CN(C)Cc2ccc(C(=O)O)cc2)[C@H](C)CN([C@@H](C)CO)C(=O)c2cc(N(C)C)ccc2O1	none
C[C@H]1CN([C@@H](C)CO)C(=O)Cc2cc(NC(=O)Nc3ccccc3)ccc2O[C@H]1CN(C)CC1CCCCC1	none (no result: T cruzi growth-1)
C[C@@H]1CN([C@H](C)CO)C(=O)c2cc(NC(=O)Cc3ccccc3)ccc2O[C@@H]1CN(C)Cc1ccc(-c2ccccc2)cc1	T cruzi growth-1 113.5 | T cruzi growth-2 113.1 | T cruzi growth-3 inactive | 3T3 cytotox inactive | 3T3 cytotox 2 77.8
C[C@@H]1CN([C@H](C)CO)C(=O)c2cc(-c3ccccc3)cnc2O[C@@H]1CN(C)C(=O)C1CCCCC1	none
CCC(=O)N(C)C[C@@H]1Oc2cc(-c3ccccc3OC)ccc2S(=O)(=O)N([C@@H](C)CO)C[C@@H]1C	none
CC(C)C#Cc1ccc2c(c1)O[C@@H](CN(C)C(=O)C1CCCCC1)[C@H](C)CN([C@H](C)CO)S2(=O)=O	T cruzi growth-1 103.8 | T cruzi growth-2 102.9 | T cruzi growth-3 inactive | 3T3 cytotox inconclusive | 3T3 cytotox 2 105.2
C[C@@H]1CN([C@@H](C)CO)S(=O)(=O)c2ccc(C#CCN(C)C)cc2O[C@H]1CN(C)Cc1ccc(F)cc1	T cruzi growth-1 113.3 | T cruzi growth-2 inconclusive | T cruzi growth-3 inactive | 3T3 cytotox 51.1 | 3T3 cytotox 2 103.2
C[C@@H]1CN([C@H](C)CO)S(=O)(=O)c2ccc(-c3cncnc3)cc2O[C@@H]1CN(C)C(=O)C1CCCCC1	none (no result: T cruzi growth-1)
C[C@@H]1CN([C@H](C)CO)C(=O)c2cccc(NC(=O)C3CCCCC3)c2O[C@H]1CN(C)C(=O)Nc1ccc(F)cc1	none
Cc1noc(C)c1S(=O)(=O)Nc1cccc2c1O[C@H](CN(C)Cc1ccc(C(=O)Nc3ccccc3N)cc1)[C@H](C)CN([C@@H](C)CO)C2=O	T cruzi growth-1 inconclusive (no result: C diff growth) | T cruzi growth-2 101.0 | T cruzi growth-3 inactive | 3T3 cytotox inactive | 3T3 cytotox 2 35.8
